According to PubChem BioAssay AID1159580 (chemical genetic matrix, 2015):
“And” between values parts separate entries of the source, which are not always exact repeats. Equal entries are not always repeated. About 2,000 (36%) of roughly 5,500 compounds were called active. Another 18% or so got no clear call; they are omitted. No stated cut-off is given here; in the data, active means normalized growth mostly below about 0.91 (no sharp cut-off); inconclusive means no clear call, values can overlap the other calls; inactive means mostly above about 0.92. Some of the results follow.

Assay: chemical genetic growth profiling, strain panel (AID 1159580);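 further: tested at 20 µM; growth read once vehicle control cultures reached saturation at 30 °C; 1 = growth at the plate median or of vehicle wells; lower values mean less growth of the strain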
Conditions: S. cerevisiae deletion strains, growth OD

Measured: normalized growth

CC(C)=CCOc1cc2oc(=O)ccc2cc1O
active: locus YDL192W, strain arf1, active compounds read low 0.879 | locus YDR318W, strain mcm21, active compounds read low 0.902 | locus YDR392W, strain spt3, active compounds read low 0.706 | locus YDR502C, strain sam2, active compounds read low 0.909 | locus YER155C, strain BEM2 (second series), active compounds read low 0.685 | locus YER167W, strain BCK2, active compounds read low 0.881 | locus YGL086W, strain mad1, active compounds read low 0.882 | locus YGL253W, strain hxk2, active compounds read low 0.899 | locus YGR252W, strain gcn5, active compounds read low 0.713 | locus YHR129C, strain ARP1, active compounds read low 0.918 | locus YHR200W, strain rpn10, active compounds read low 0.895 | locus YIL066C, strain RNR3, active compounds read low 0.85 | locus YKR001C, strain vps1, active compounds read low 0.662 | locus YLR039C, strain RIC1, active compounds read low 0.647 | locus YLR320W, strain mms22, active compounds read low 0.848 | locus YLR330W, strain CHS5, active compounds read low 0.839 | locus YLR418C, strain cdc73, active compounds read low 0.753 | locus YML032C, strain rad52, active compounds read low 0.895 | locus YMR223W, strain ubp8, active compounds read low 0.894 | locus YMR307W, strain GAS1, active compounds read low 0.596 | locus YNL071W, strain lat1, active compounds read low 0.898 | locus YNL233W, strain BNI4, active compounds read low 0.792 | locus YNL307C, strain MCK1, active compounds read low 0.786 | locus YOL147C, strain pex11, active compounds read low 0.885 | locus YOR184W, strain ser1, active compounds read low 0.72 | locus YPL051W, strain arl3, active compounds read low 0.895 | locus YPR163C, strain tif3, active compounds read low 0.849 | strain wtn01, active compounds read low 0.877
inactive: locus YAL021C, strain ccr4, active compounds read low 0.977 | locus YAL026C, strain drs2, active compounds read low 0.919 | locus YAL030W, strain snc1, active compounds read low 0.978 | locus YBL061C, strain skt5, active compounds read low 0.94 | locus YBR009C, strain hhf1, active compounds read low 0.937 | locus YBR021W, strain FUR4, active compounds read low 0.876 | locus YBR023C, strain chs3, active compounds read low 0.929 | locus YBR171W, strain sec66, active compounds read low 0.915 | locus YBR229C, strain ROT2, active compounds read low 0.967 | locus YBR231C, strain swc5, active compounds read low 0.93 | locus YBR279W, strain paf1, active compounds read low 0.962 | locus YCL011C, strain gbp2, active compounds read low 0.911 | locus YCL016C, strain dcc1, active compounds read low 0.965 | locus YCL029C, strain bik1, active compounds read low 0.961 | locus YCL061C, strain MRC1, active compounds read low 0.94 | locus YCL069W, strain vba3, active compounds read low 0.94 | locus YCR088W, strain abp1, active compounds read low 0.957 | locus YDL005C, strain med2, active compounds read low 0.956 | locus YDL035C, strain GPR1, active compounds read low 0.894 | locus YDL040C, strain nat1, active compounds read low 0.951 | locus YDL074C, strain BRE1, active compounds read low 0.808 | locus YDL101C, strain DUN1, active compounds read low 0.935 | locus YDL185W, strain tfp1, active compounds read low 0.965 | locus YDR001C, strain nth1, active compounds read low 0.965 | locus YDR069C, strain doa4, active compounds read low 0.944 | locus YDR101C, strain arx1, active compounds read low 0.919 | locus YDR137W, strain rgp1, active compounds read low 0.881 | locus YDR159W, strain sac3, active compounds read low 0.881 | locus YDR162C, strain NBP2, active compounds read low 0.876 | locus YDR195W, strain ref2 1.02 | locus YDR297W, strain sur2, active compounds read low 0.969 | locus YDR334W, strain swr1, active compounds read low 0.927 | locus YDR335W, strain msn5, active compounds read low 0.968 | locus YDR388W, active compounds read low 0.96 | locus YEL003W, strain gim4, active compounds read low 0.935 | locus YEL037C, strain rad23, active compounds read low 0.941 | locus YEL061C, strain CIN8 (second series), active compounds read low 0.938 | locus YEL061C, strain CIN8, active compounds read low 0.957 | locus YER015W, strain faa2, active compounds read low 0.937 | locus YER016W, strain bim1, active compounds read low 0.962 | locus YER110C, active compounds read low 0.971 | locus YER111C, strain swi4, active compounds read low 0.95 | locus YER155C, strain BEM2, active compounds read low 0.962 | locus YFR010W, strain ubp6, active compounds read low 0.942 | locus YGL078C, strain dbp3, active compounds read low 0.97 | locus YGL167C, strain pmr1, active compounds read low 0.939 | locus YGL173C, strain kem1, active compounds read low 0.926 | locus YGL227W, strain vid30, active compounds read low 0.957 | locus YGL240W, strain doc1, active compounds read low 0.886 | locus YGL248W, strain PDE1, active compounds read low 0.9 | locus YGR135W, strain pre9, active compounds read low 0.915 | locus YHR013C, strain ard1, active compounds read low 0.955 | locus YHR027C, strain rpn1, active compounds read low 0.956 | locus YHR030C, strain SLT2, active compounds read low 0.947 | locus YHR079C, strain IRE1 (second series), active compounds read low 0.974 | locus YHR079C, strain IRE1, active compounds read low 0.936 | locus YHR094C, strain hxt1, active compounds read low 0.97 | locus YHR142W, strain chs7, active compounds read low 0.878 | locus YIL073C, strain SPO22, active compounds read low 0.975 | locus YIL125W, strain kgd1, active compounds read low 0.948 | locus YIR030C, strain dcg1, active compounds read low 0.97 | locus YJL092W, strain hpr5, active compounds read low 0.927 | locus YJL095W, strain BCK1 (second series), active compounds read low 0.948 | locus YJL095W, strain BCK1, active compounds read low 0.858 and 0.946 | locus YJL115W, strain asf1, active compounds read low 0.949 | locus YJL129C, strain trk1, active compounds read low 0.904 | locus YJL134W, strain LCB3, active compounds read low 0.963 | locus YJL154C, strain vps35, active compounds read low 0.966 | locus YJL164C, strain tpk1, active compounds read low 0.974 | locus YJL166W, strain qcr8, active compounds read low 0.94 | locus YJL168C, strain set2, active compounds read low 0.977 | locus YJL187C, strain SWE1 (second series), active compounds read low 0.889 | locus YJL187C, strain SWE1, active compounds read low 0.951 | locus YJR066W, strain TOR1, active compounds read low 0.92 | locus YKL009W, strain mrt4, active compounds read low 0.916 | locus YKL068W, active compounds read low 0.97 | locus YKL085W, strain MDH1 (second series), active compounds read low 0.959 | locus YKL085W, strain MDH1, active compounds read low 0.959 | locus YKL160W, strain elf1, active compounds read low 0.981 | locus YKL190W, strain CNB1, active compounds read low 0.953 | locus YKR026C, strain gcn3, active compounds read low 0.927 | locus YKR091W, strain srl3, active compounds read low 0.96 | locus YLL001W, strain dnm1, active compounds read low 0.964 | locus YLL026W, active compounds read low 0.941 | locus YLL041C, strain sdh2, active compounds read low 0.934 | locus YLR027C, strain aat2, active compounds read low 0.939 | locus YLR058C, strain SHM2, active compounds read low 0.905 | locus YLR102C, strain apc9, active compounds read low 0.974 | locus YLR113W, strain HOG1, active compounds read low 0.977 | locus YLR221C, strain rsa3, active compounds read low 0.916 | locus YLR258W, strain gsy2, active compounds read low 0.951 | locus YLR262C, strain YPT6 (second series), active compounds read low 0.956 | locus YLR268W, strain sec22, active compounds read low 0.9 | locus YLR342W, strain FKS1, active compounds read low 0.946 | locus YLR357W, strain rsc2, active compounds read low 0.952 | locus YLR370C, strain arc18, active compounds read low 0.925 | locus YLR371W, strain rom2, active compounds read low 0.934 | locus YLR384C, strain iki3, active compounds read low 0.966 | locus YML016C, strain PPZ1, active compounds read low 0.948 | locus YML120C, strain ndi1, active compounds read low 0.953 | locus YML124C, strain tub3, active compounds read low 0.949 | locus YMR058W, strain fet3, active compounds read low 0.934 | locus YMR078C, strain ctf18, active compounds read low 0.963 | locus YMR125W, strain sto1, active compounds read low 0.956 | locus YMR129W, active compounds read low 0.961 | locus YMR205C, strain PFK2, active compounds read low 0.934 | locus YMR231W, strain pep5, active compounds read low 0.929 | locus YNL067W, strain RPL9B, active compounds read low 0.912 | locus YNL128W, strain TEP1, active compounds read low 0.929 | locus YNL183C, strain NPR1, active compounds read low 0.923 | locus YNL209W, strain ssb2, active compounds read low 0.971 | locus YNL248C, strain rpa49, active compounds read low 0.98 | locus YNL250W, strain rad50, active compounds read low 1 | locus YNL271C, strain bni1, active compounds read low 0.97 | locus YNL298W, strain CLA4, active compounds read low 0.955 | locus YNL322C, strain KRE1 (second series), active compounds read low 0.928 | locus YNR049C, strain mso1, active compounds read low 0.942 | locus YNR052C, strain pop2, active compounds read low 0.997 | locus YOL012C, strain htz1 0.93 | locus YOR001W, strain rrp6, active compounds read low 0.906 | locus YOR061W, strain CKA2, active compounds read low 0.959 | locus YOR069W, strain VPS5, active compounds read low 0.951 | locus YOR070C, strain gyp1, active compounds read low 0.947 | locus YOR080W, strain dia2, active compounds read low 0.947 | locus YOR083W, strain WHI5, active compounds read low 0.977 | locus YOR106W, strain vam3, active compounds read low 0.94 | locus YOR136W, strain idh2, active compounds read low 0.957 | locus YOR144C, strain elg1, active compounds read low 0.945 | locus YOR231W, strain MKK1, active compounds read low 0.924 | locus YOR265W, strain rbl2, active compounds read low 0.949 | locus YOR270C, strain vph1, active compounds read low 0.799 | locus YOR290C, strain snf2, active compounds read low 0.917 | locus YOR316C, strain cot1, active compounds read low 0.973 | locus YPL078C, strain atp4, active compounds read low 0.962 | locus YPL106C, strain sse1, active compounds read low 0.908 | locus YPL240C, strain hsp82, active compounds read low 0.937 | locus YPL241C, strain CIN2, active compounds read low 0.963 | locus YPL256C, strain CLN2, active compounds read low 0.906 | locus YPR119W, strain clb2, active compounds read low 0.971 | locus YPR141C, strain kar3, active compounds read low 0.974 | locus YPR167C, strain met16, active compounds read low 0.942
